Test results taken from PubChem BioAssay (NCI).
Compounds without any hit were thinned out: in the full panel of roughly 79,000, 15% have a hit. The source made the active and inactive calls. No stated cut-off is given here; in the data, active means growth inhibition above about 70%; inactive means the rest.

Key:
[1] = NCI Yeast Anticancer Drug Screen. Data for the rad50 strain (AID 155);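 further: 0% = growth of vehicle-only cultures of the same strain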; conditions: S. cerevisiae rad50 strain growth inhibition; at 50.0 µM; stronger effect = higher value
Method in brief: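 Yeast carrying a defined DNA repair defect were exposed to test compounds, and growth was compared with vehicle-treated controls to give percent inhibition.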

[2] = NCI Yeast Anticancer Drug Screen. Data for the mec2-1 strain (AID 157); conditions: S. cerevisiae mec2-1 strain, at 50.0 µM, stronger effect = higher value
Method in brief: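 Test agents were screened against the mec2-1 yeast strain, with defined DNA repair or cell cycle alteration. Growth was scored as inhibition against vehicle-only controls.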

[3] = NCI Yeast Anticancer Drug Screen. Data for the sgs1 mgt1 strain (AID 161);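 further: 0% = growth of cultures given vehicle only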; conditions: S. cerevisiae sgs1 mgt1 strain, at 50.0 µM, stronger effect = higher value
Method in brief: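 Read-out: growth inhibition vs vehicle controls. Cells: mutant yeast strain deficient in DNA damage repair.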

[4] = NCI Yeast Anticancer Drug Screen. Data for the cln2 rad14 strain (AID 165);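 further: 0% = growth equal to vehicle treated cultures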; conditions: S. cerevisiae cln2 rad14 strain, at 50.0 µM, stronger effect = higher value
Method in brief: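 Growth of compound-exposed yeast (cln2 rad14 genotype) measured and expressed as inhibition relative to vehicle.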

[5] = NCI Yeast Anticancer Drug Screen. Data for the bub3 strain (AID 167); conditions: S. cerevisiae bub3 mutant strain, at 50.0 µM, stronger effect = higher value
Method in brief: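 Compounds were applied to a genetically altered yeast strain carrying a cell-cycle control defect. Growth inhibition was scored against vehicle-treated controls.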

[6] = NCI Yeast Anticancer Drug Screen. Data for the mlh1 rad18 strain (AID 175); conditions: S. cerevisiae mlh1 rad18 strain growth inhibition; at 50.0 µM; stronger effect = higher value
Method in brief: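 In this whole-cell yeast screen, a strain with altered DNA damage repair is challenged with compound, and its growth is measured against matched vehicle-treated controls.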

Measured: growth inhibition

CC(C)C(=O)Nc1ccccc1-c1ccccc1
inactive: [1] 14.3% | [2] -1.45% | [3] -9.35% | [4] -1.4% | [5] 0.05% | [6] 8.8%

Cc1ccsc1/C=N/Nc1ncccn1
inactive: [1] 16.1% | [2] 10.7% | [3] 23.4% | [4] 3.7% | [5] 13.9% | [6] 24.1%

O=C(/C=C/c1ccc2c(c1)OCO2)CC(=O)/C=C/c1ccc2c(c1)OCO2
inactive: [1] 3.5% | [2] 19.6% | [3] 11.3% | [4] 7.15% | [5] -4.3% | [6] -15.6%

CCOC(=O)C(C(=O)CC(C)C)C(C)C (stereo unspecified)
inactive: [1] -15.9% | [2] -25.2% | [3] 1.1% | [4] -30.4% | [5] 2.95% | [6] -5.7%

O=C(CCCCc1ccccc1)NO
inactive: [1] 25.4% | [2] 18.8% | [3] 14.4% | [4] 15.8% | [5] -5.5% | [6] 33.5%

Cc1ccccc1C(=O)NCc1ccccc1
inactive: [1] 13.6% | [2] -6.7% | [3] 0.6% | [4] -27.5% | [5] 11.3% | [6] 4.25%

CCN(CCO)CC(O)Cn1cnc2c(N)ncnc21 (stereo unspecified)
inactive: [1] 2.35% | [2] -13.6% | [3] -18.1% | [4] 26.6% | [5] -17.3% | [6] 23.4%

O=C(O)c1[nH]ncc1[N+](=O)[O-]
inactive: [1] 24.1% | [2] -4.85% | [3] -5.05% | [4] 11.3% | [5] 11% | [6] 2.8%

CN(CC(=O)c1ccc(I)cc1)Cc1ccccc1
inactive: [1] 28.1% | [2] -1.25% | [3] 16.4% | [4] -5.9% | [5] 12.8% | [6] 45.7%

C(=N\Nc1nc2ccccc2s1)/c1cccs1
inactive: [1] 16.9% | [2] 33% | [3] 23.6% | [4] 16.1% | [5] 36.4% | [6] 29.4%

Cc1ccc(-c2cc(-c3cc(-c4ccc(C)cc4)nc(N)n3)nc(N)n2)cc1
inactive: [1] 3.7% | [2] -13.4% | [3] -20.1% | [4] -13.2% | [5] -25.1% | [6] -13%

O=C(Cc1ccccc1)NN1C(=O)/C(=C\c2ccccc2)SC1=Nc1ccccc1
inactive: [1] 12% | [2] -1.35% | [3] 19.3% | [4] 35.5% | [5] 9.15% | [6] 10.8%

NC(=O)c1nnn(-c2ccccc2)n1
inactive: [1] -9.75% | [2] -8.9% | [3] -10% | [4] -12.3% | [5] -5.75% | [6] -12.7%

Cc1cc(-c2ccccc2)[nH]c1-c1nccc2ccccc12
inactive: [1] 4.1% | [2] 8% | [3] 0.8% | [4] 24% | [5] -4.5% | [6] 4.7%

COC(OC)c1cccc2c1C(=O)CCC1(CC2)OCCCCO1
inactive: [1] 0.3% | [2] -21.1% | [3] -22.8% | [4] 3.6% | [5] -39.9% | [6] -11.2%

COc1ccc(C(C#N)C(=O)C(=O)Nc2ccc(C)cc2C)cc1OC (stereo unspecified)
inactive: [1] -30.6% | [2] 19.6% | [3] 42% | [4] -22.9% | [5] 48.2% | [6] 28.8%

NC(N)=Nc1ccc(CC(N)C(=O)NCC(=O)C(CC(=O)O)c2ncc(NC(=O)C(F)(F)F)o2)cc1 (stereo unspecified)
inactive: [1] -17.4% | [2] -1.75% | [3] -5.15% | [4] -4% | [5] -19.6% | [6] 7.35%

COc1cc(=O)cc2n(c1=O)CCC2
inactive: [1] -8.45% | [2] -5.05% | [3] -13.2% | [4] -28% | [5] 8.5% | [6] -2.25%

COC1OC2COC(c3ccccc3)OC2C2C1N2C(=S)SC (stereo unspecified)
inactive: [1] -4.05% | [2] 1.7% | [3] -2.7% | [4] -17.6% | [5] -0.75% | [6] -0.55%

C(=Nc1ccccc1)Nc1ccccc1
inactive: [1] 2.85% | [2] 15.1% | [3] 16.4% | [4] 25.9% | [5] -15.4% | [6] -12.8%

Clc1c2c(nc3ccccc13)CCCC2
inactive: [1] 19.3% | [2] 50.9% | [3] 49.4% | [4] -37% | [5] 7.65% | [6] 8.05%

C=CCn1c(=O)cc[nH]c1=S
inactive: [1] -11.6% | [2] -13.2% | [3] -24.7% | [4] 3.4% | [5] -1.05% | [6] -21.2%

Nc1ccc(N)c(N)c1
inactive: [1] 26.3% | [2] 53.1% | [3] 31.4% | [4] -31.2% | [5] -4.9% | [6] 6.8%

CN(C)c1c(F)c(F)c(N=Nc2ccccc2)c(F)c1F
inactive: [1] 0.75% | [2] -2.6% | [3] 1.15% | [4] -3.15% | [5] 16.8% | [6] -12.1%

CCOC(=O)/C=C/C(=O)N1CCN(C(=O)/C=C/C(=O)OCC)C(C)C1 (stereo unspecified)
inactive: [1] -3.3% | [2] -40.8% | [3] -6.7% | [4] 4.25% | [5] -41.5% | [6] -15.9%

COc1cc(/C=C/C(=O)N[C@@H]2C(=O)N3[C@@H]2SC(C)(C)[C@@H]3C(=O)O)ccc1O
inactive: [1] -7.45% | [2] -11.2% | [3] -7.9% | [4] -1.55% | [5] -15.2% | [6] 6.65%

O=C(CC(=O)c1ccc(Cl)s1)C(=O)NC1C2CC3CC(C2)CC1C3 (stereo unspecified)
inactive: [1] -15% | [2] 15.9% | [3] 7.9% | [4] -26.6% | [5] 12.2% | [6] 3.55%

Cc1cc(Cl)ccc1NC(=O)NC(C)(C)COC(=O)Nc1cccc(Cl)c1
inactive: [1] 26% | [2] -7.3% | [3] 23.4% | [4] 9.15% | [5] 16.1% | [6] 27.9%

CCNc1nc2c(N)ncnc2n1C1OC(CO)C(O)C1O (stereo unspecified)
inactive: [1] 12.8% | [2] -8.4% | [3] 6.45% | [4] -3.35% | [5] -0.1% | [6] -6.6%

COc1ccc([N+](=O)[O-])cc1NC(=O)N/N=C(\C)C(C)(C)C
inactive: [1] 5.2% | [2] 18.2% | [3] 8.8% | [4] -9.35% | [5] 3.4% | [6] 6.3%

CCCCC(CC)C(C(C)=O)N(C)C (stereo unspecified)
inactive: [1] 33.1% | [2] -9.45% | [3] 13.1% | [4] 8.65% | [5] 4.45% | [6] 4.75%

CC(=O)OCc1cocc1COC(C)=O
inactive: [1] -17.2% | [2] -36% | [3] 20.4% | [4] -3.2% | [5] -4.1% | [6] 8.3%

O=C1C=CC(=O)N1C(c1ccccc1)(c1ccccc1)c1ccccc1
active: [1] 99% | [2] 99.7% | [3] 99.5% | [4] 99% | [5] 99.5% | [6] 99.5%

Cc1ccc(S(=O)(=O)Nc2cc3c(cc2NC(=O)C(F)(F)F)-c2ccccc2C3)cc1
inactive: [1] 52.8% | [2] -9% | [3] 38.8% | [4] -7.4% | [5] -1.25% | [6] 46%

CNc1nc2c(C)ccc3[nH]c(NC)nc3c-2n1
inactive: [1] -22.2% | [2] -25.1% | [3] -6.65% | [4] 1.95% | [5] -41.4% | [6] -15.9%

S=C(Nc1ccccc1)NC1SNC(=Nc2ccccc2)N1c1ccccc1 (stereo unspecified)
active: [1] 98.2% | [2] 99.4% | [3] 98.8% | [4] 99.3% | [5] 99.3% | [6] 99%

N#Cc1ccc(OCCCCCOc2ccc([N+](=O)[O-])cc2)cc1
inactive: [1] 19.4% | [2] 11.6% | [3] 8.65% | [4] 12.8% | [5] 13.9% | [6] 4.4%

Cc1cc2c(=O)c3ccc(Cl)cc3[nH]c2c(C(N)=O)c1C
inactive: [1] 22.2% | [2] 7.4% | [3] 14.5% | [4] 26.3% | [5] 6.6% | [6] 13.3%

O=C(O)CCn1cnc2c(=S)nc[nH]c21
inactive: [1] -23.2% | [2] -23.1% | [3] -28.4% | [4] -3.05% | [5] -54.6% | [6] -16.5%

COc1ccc(C(C)=O)cc1C=O
inactive: [1] 1.4% | [2] 9.65% | [3] -2.65% | [4] -13.2% | [5] -20.1% | [6] 16.2%

COc1ccc(/C=N/NC(=O)NNC(=O)c2cc([N+](=O)[O-])cc([N+](=O)[O-])c2)cc1OC
inactive: [1] 33.2% | [2] 13.3% | [3] 36.7% | [4] 15.4% | [5] 3.6% | [6] 32.4%
